PubChem BioAssay AID1851 (National Center for Advancing Translational Sciences (NCATS), 2009)
The whole screen tested about 16,000 compounds, of which about 2,600 (16%) were called active. Another 20% or so got no clear call; they are omitted. Only a sample is shown. Unmarked numbers belong to inactive results. Calls come from the whole dose curve; as a rule, active = well fitted curve in the direction sought with a large enough effect; inconclusive = small, poorly fitted or top-dose-only effect, or effect the other way; inactive = no such curve, though single readings can be large or run the other way.

target: Cytochrome P450 2D6 (Homo sapiens) (UniProt P10635); assay: Cytochrome panel assay with activity outcomes; details: recombinant CYP, pro-luciferin dealkylation, luminescence, p450-cyp2d6; series mostly up to 57.1 µM; activity, negative = inhibition: at the top concentration
% is set by controls: 0 for no effect and ±100 for the full control effect.

Sequence of Cytochrome P450 2D6 (Homo sapiens) (P10635 whole entry, looked up): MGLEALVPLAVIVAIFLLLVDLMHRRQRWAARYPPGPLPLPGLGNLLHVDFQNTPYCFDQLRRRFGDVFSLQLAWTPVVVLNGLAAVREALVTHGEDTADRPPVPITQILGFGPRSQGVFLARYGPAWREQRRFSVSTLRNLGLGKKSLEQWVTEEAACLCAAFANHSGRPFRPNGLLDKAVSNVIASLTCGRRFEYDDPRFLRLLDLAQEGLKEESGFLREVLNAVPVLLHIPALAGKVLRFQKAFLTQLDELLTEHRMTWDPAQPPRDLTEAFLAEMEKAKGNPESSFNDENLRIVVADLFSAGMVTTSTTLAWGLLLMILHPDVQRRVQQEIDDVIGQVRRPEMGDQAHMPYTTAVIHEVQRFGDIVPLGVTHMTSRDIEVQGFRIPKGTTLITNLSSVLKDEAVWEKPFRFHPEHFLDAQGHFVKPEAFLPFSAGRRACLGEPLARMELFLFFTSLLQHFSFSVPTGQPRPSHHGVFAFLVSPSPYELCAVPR

SMILES | activity, negative = inhibition | AC50
c1ccc2c(Nc3ccncc3)nc(-c3ccc4c(c3)OCO4)nc2c1 | – | 20 µM (active)
CC(C)c1ccc(Cn2ccc3c4c(N)nc(NC5CC5)nc4ccc32)cc1 | – | 1 µM (active)
COc1ccc2c(Cl)cc(NC(=S)Nc3ccccc3)nc2c1 | -18.8% [at 11.4 µM] | –
O=C(CSc1nnc(-c2ccccn2)n1Cc1ccco1)Nc1ccc2c(c1)OCO2 | -27.1% | –
Cc1cc(C)c(S(=O)(=O)N2CCN(c3ccc([N+](=O)[O-])c(NCc4ccco4)c3)CC2)c(C)c1 | 9.58% | –
CC(C)(C)C1CCc2c(C(=O)N/N=C/c3cccs3)csc2C1 (configuration not stated) | 8.71% | –
COc1ncc2nc(C)c(=O)n(CCC#N)c2n1 | 6.73% | –
Cc1nn(C)cc1C(C(=O)NC1CCCCC1)N(C(=O)Cc1cccs1)c1ccc(C(C)C)cc1 (configuration not stated) | -20.7% | –
CC(=O)NC(CCS(C)(=O)=O)C(=O)Nc1c(F)cccc1F (configuration not stated) | 4.81% | –
O=c1/c(=C\c2ccc(O)cc2)sc2n1C(c1ccccc1)C(c1ccccc1)=NN=2 (configuration not stated) | 2.11% | –
CC1=NN(c2ccccc2)C(=O)C1 | -20.1% | –
COc1ccc(O[C@H]2C=C[C@@H](c3ccccc3)O[C@@H]2CO/N=C(\C)CCN2CCCc3nc(C)c(C)cc32)cc1 | – | 3.16 µM (active)
Cc1ccc(C(=O)C(OC(=O)CN2C(=O)c3ccccc3C2=O)c2ccccc2)cc1 (configuration not stated) | 8.39% | –
CN(C)c1nc(NCc2ccccc2)nc(N/N=C/c2ccc(Cl)cc2Cl)n1 | -14% | –
Nc1ncnc2c([C@@H]3O[C@@H](CO)[C@H](O)[C@@H]3O)nsc12 | -0.815% [at 11.4 µM] | –
Cc1cc2c(cc1C)NC1=C(N2)O[C@H](c2c[nH]c3ccc(COc4ccccc4)cc23)C1=O | -9.09% [at 11.4 µM] | –
COCCNc1ccnc(-c2ccccc2C)n1 | -6.07% | –
CC(C)NC(=O)N1CC2(CCN(S(=O)(=O)c3ccccc3)CC2)C1 | 0.223% | –
Nc1nc(N)[n+]([O-])c(N)c1NCO | -8.44% [at 11.4 µM] | –
COc1cc(OC)nc(NC(C)=O)n1 | 2.26% | –
COc1ccc(CCNC(=O)COc2ccc(S(=O)(=O)NC3CCCCC3)cc2Cl)cc1 | – | 15.8 µM (active)
O=C(O)C1C2C=CC(C2)C1C(=O)N1CCN(C/C=C/c2ccccc2)CC1 (configuration not stated) | -10.1% | –
O=C(c1ccncc1)N1CCC2(CC1)CN(c1ccccc1)C2 | – | 7.94 µM (active)
Cc1ccc(COc2ccc(Br)cc2/C=N/O)cc1 | – | 17.8 µM (active)
CCOC(=O)N1CCN(C(=O)c2cc(-c3ccc(F)cc3)[nH]c2C)CC1 | -13.3% | –
CC(=O)Nc1ccc(S(=O)(=O)NCC2CCC(C(=O)NCCC(C)C)CC2)cc1 (configuration not stated) | -9.02% | –

SMILES | activity, negative = inhibition | AC50
CN(C)Cc1ccccc1-c1nccc(NCc2cccs2)n1 | – | 1.58 µM (active)
Cc1ccccc1C(=O)N1CCc2ccccc2C1 | -16.4% | –
CNc1nc(C)cc(C)c1S(=O)(=O)c1ccc(Cl)cc1 | 9.79% | –
Cc1ccccc1C(=O)NN(C)c1nc2ccccc2nc1C(F)(F)F | 20.4% | –
Cc1cnn(CCC(=O)NNC(=S)Nc2ccc(F)cc2)c1 | 3.17% | –
CCOC(=O)N1CCC(NC(=O)C2CCN(S(=O)(=O)N3CCCC3)CC2)CC1 | 8.93% | –
COc1ccc(Oc2nc3ccccc3nc2C(F)(F)F)cc1 | -2.66% | –
FC(F)(F)c1ccccc1-c1nccc(N2CCNCC2)n1 | -1.66% | –
CN(C)/C(CN1CCOCC1)=C1\N=C(c2ccccc2)OC1=O | 5.8% | –
C=C(C)C1Cc2nc(N)nc(C)c2C1 (configuration not stated) | 4.24% | –
COc1ccc(NC(C)=O)cc1NC(=O)CN1CCN(C2c3ccccc3-c3ccccc32)CC1 | – | 15.8 µM (active)
Cc1ccc(S(=O)(=O)N[C@H](CO)C(=O)O)cc1 | 1.97% [at 11.4 µM] | –
CC(C)CC(=O)N1CCN(Cc2cccc(F)c2)CC1 | – | 8.91 µM (active)
COc1cccc(/C=N/NC(=O)CSc2nnc(C)n2-c2ccccc2)c1O | -8.6% | –
Cc1ccc(NC(=O)CN2C(=O)N/C(=C/c3ccc(C)o3)C2=O)cc1 | 9.19% | –
CC(C/C=N/NC(=O)COc1cc(Cl)ccc1Cl)c1ccccc1 (configuration not stated) | – | 0.631 µM (active)
COc1ccc(NC(=S)N2CCN(C/C=C/c3ccccc3)CC2)cc1OC | -18.6% | –
O=C1Nc2cc(Cl)c(Cl)cc2N(O)N1c1ccc(Cl)c(Cl)c1 | 22.5% | –
CC(=O)NCCNc1cc(-c2ccccc2CN(C)C)ncn1 | 9.47% | –
COC(=O)C1=C(C)NC(=O)NC1c1ccsc1 (configuration not stated) | 9.49% | –
Cc1nc2cnc(N(C)C)nc2n(CCc2ccccc2)c1=O | -7.01% | –
O=c1c(-c2cccs2)nc2cnc(N3CCOCC3)nc2n1-c1ccccc1 | -9.01% | –
COc1ccccc1OCCCOc1ccc([N+](=O)[O-])cc1Cl | – | 11.2 µM (active)
O=C(NCCOc1nc(N2CCOCC2)nc(N2CCOCC2)n1)Nc1ccccc1 | 6.07% | –
Oc1[nH]c2ccccc2c1N=Nc1ccc(C(F)(F)F)cn1 | -2.34% | –
Cc1ccc(NC(=O)NCCCc2ccccc2)cc1 | -26.1% | –
